Assay results from the supplement of paper PMC12669032.
Values without a mark were called inactive.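 How the source made its calls: active = AUC reduced over 20% with Padj below 0.05 in at least 2 of 3 replicates; inactive = otherwise.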

system: Roseburia intestinalis; test: growth AUC relative to DMSO control (median of replicates) (fraction); higher = more growth (less inhibition), active = hit call of the paper; conditions: 20 µM; 24 h
In short: (§1)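 Area under the growth curve was normalised to the plate median of solvent-only wells, or to row and column medians on the industrial chemical plate. Growth curves came from anaerobic gut bacterial monocultures in mGAM at 37 °C, seeded at OD600 0.05 with 20 µM compound (1% DMSO), and read at OD600 hourly for 24 h with the minimum OD set to 0. The value is the median of three biological replicates grown on separate days.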

Compound	growth AUC
COc1ccccc1N	1.03
CNC(=O)O/N=C/C(C)(C)S(C)=O (stereo not drawn)	0.994
CCNc1nc(Cl)nc(NCC)n1	0.968
CCCN(CC)CC1COC2(CCC(C(C)(C)C)CC2)O1 (stereo not drawn)	1.03
Clc1ccccc1Cl	0.968
COC(=O)Nc1cccc(OC(=O)Nc2cccc(C)c2)c1	0.936
O=C(O)COc1ccccc1	0.995
Cc1ccc(N=CN(C)C=Nc2ccc(C)cc2C)c(C)c1	0.983
CO/N=C(/C(=O)OC)c1ccccc1COc1ccccc1C	0.97
Cc1cc(OC(=O)N(C)C)nn1C(=O)N(C)C	1.06
CNC(=O)O/N=C(\SC)C(=O)N(C)C	0.997
CCCCc1c(C)nc(N(C)C)[nH]c1=O	0.959
COP(=S)(OC)Oc1ccc([N+](=O)[O-])c(C)c1	0.949
Oc1ccc(-c2ccccc2)cc1	0.947
C=CCN=C=S	0.986
Nc1ncn[nH]1	0.985
CCNc1nc(NC(C)C)nc(SC)n1	1.02
CC(C)(C)[C@@H](O)[C@H](Oc1ccc(Cl)cc1)n1cncn1	1.08
C[C@@H](Oc1ccc(Oc2ncc(C(F)(F)F)cc2Cl)cc1)C(=O)O	0.981
O=[N+]([O-])c1ccc2ccc3cccc4ccc1c2c34	1.28

Compound	growth AUC
CNC(=O)Oc1cccc2c1OC(C)(C)C2O (stereo not drawn)	0.979
COP(=S)(OC)Oc1ccc(S(C)=O)c(C)c1 (stereo not drawn)	1.07
CC(=NCc1ccc(Cl)nc1)NC#N	0.997
COCC(C)N(C(=O)CCl)c1c(C)csc1C (stereo not drawn)	0.988
CC(=O)O.NC(N)=NCCCCCCCCNCCCCCCCCN=C(N)N	0.039 (active)
CN(C)C(=O)Nc1cccc(C(F)(F)F)c1	0.979
Cc1cc(Cl)ccc1OCC(=O)O	1.02
O=S(=O)(Oc1ccc(Cl)cc1)c1ccc(Cl)cc1	0.948
COP(=S)(OC)Oc1ccc(C#N)cc1	1.06
Nc1cc(Cl)cc(Cl)c1	1.07
O=C(O)C(F)(F)C(F)(F)C(F)(F)C(F)(F)C(F)(F)C(F)(F)C(F)(F)C(F)(F)C(F)(F)F	0.96
O=C(O)C1(O)c2ccccc2-c2ccc(Cl)cc21 (stereo not drawn)	0.991
CCCN(CCC)c1c([N+](=O)[O-])cc(C(F)(F)F)cc1[N+](=O)[O-]	1
Cc1cc(Cl)ccc1O	1.01
N#Cc1nn(-c2c(Cl)cc(C(F)(F)F)cc2Cl)c(N)c1C(F)(F)F	0.698 (active)
Clc1ccc(Cl)c(Cl)c1	0.989
ClCC(Br)CBr (stereo not drawn)	1
CC(C)CC(C)c1sccc1NC(=O)c1cn(C)nc1C(F)(F)F (stereo not drawn)	0.998
COC(=O)C(C)N(C(=O)c1ccco1)c1c(C)cccc1C (stereo not drawn)	0.97

system: Streptococcus salivarius; test: as above; conditions: 20 µM; 24 h
In short: as §1

Compound	growth AUC
COc1ccccc1N	0.998
CNC(=O)O/N=C/C(C)(C)S(C)=O (stereo not drawn)	1.01
CCNc1nc(Cl)nc(NCC)n1	1.03
CCCN(CC)CC1COC2(CCC(C(C)(C)C)CC2)O1 (stereo not drawn)	0.96
Clc1ccccc1Cl	1.07
COC(=O)Nc1cccc(OC(=O)Nc2cccc(C)c2)c1	0.996
O=C(O)COc1ccccc1	0.994
Cc1ccc(N=CN(C)C=Nc2ccc(C)cc2C)c(C)c1	0.967
CO/N=C(/C(=O)OC)c1ccccc1COc1ccccc1C	0.97
Cc1cc(OC(=O)N(C)C)nn1C(=O)N(C)C	0.971
CNC(=O)O/N=C(\SC)C(=O)N(C)C	1.02
CCCCc1c(C)nc(N(C)C)[nH]c1=O	1.02
COP(=S)(OC)Oc1ccc([N+](=O)[O-])c(C)c1	0.991
Oc1ccc(-c2ccccc2)cc1	0.968
C=CCN=C=S	0.994
Nc1ncn[nH]1	0.997
CCNc1nc(NC(C)C)nc(SC)n1	0.973
CC(C)(C)[C@@H](O)[C@H](Oc1ccc(Cl)cc1)n1cncn1	1.04
C[C@@H](Oc1ccc(Oc2ncc(C(F)(F)F)cc2Cl)cc1)C(=O)O	0.999
O=[N+]([O-])c1ccc2ccc3cccc4ccc1c2c34	1.06

Compound	growth AUC
CNC(=O)Oc1cccc2c1OC(C)(C)C2O (stereo not drawn)	1.02
COP(=S)(OC)Oc1ccc(S(C)=O)c(C)c1 (stereo not drawn)	0.988
CC(=NCc1ccc(Cl)nc1)NC#N	1
COCC(C)N(C(=O)CCl)c1c(C)csc1C (stereo not drawn)	0.868
CC(=O)O.NC(N)=NCCCCCCCCNCCCCCCCCN=C(N)N	0.474 (active)
CN(C)C(=O)Nc1cccc(C(F)(F)F)c1	0.991
Cc1cc(Cl)ccc1OCC(=O)O	0.983
O=S(=O)(Oc1ccc(Cl)cc1)c1ccc(Cl)cc1	0.983
COP(=S)(OC)Oc1ccc(C#N)cc1	0.959
Nc1cc(Cl)cc(Cl)c1	1.01
O=C(O)C(F)(F)C(F)(F)C(F)(F)C(F)(F)C(F)(F)C(F)(F)C(F)(F)C(F)(F)C(F)(F)F	0.942
O=C(O)C1(O)c2ccccc2-c2ccc(Cl)cc21 (stereo not drawn)	0.982
CCCN(CCC)c1c([N+](=O)[O-])cc(C(F)(F)F)cc1[N+](=O)[O-]	1.04
Cc1cc(Cl)ccc1O	1.04
N#Cc1nn(-c2c(Cl)cc(C(F)(F)F)cc2Cl)c(N)c1C(F)(F)F	0.539 (active)
Clc1ccc(Cl)c(Cl)c1	1.01
ClCC(Br)CBr (stereo not drawn)	0.973
CC(C)CC(C)c1sccc1NC(=O)c1cn(C)nc1C(F)(F)F (stereo not drawn)	0.984
COC(=O)C(C)N(C(=O)c1ccco1)c1c(C)cccc1C (stereo not drawn)	0.942
